VCAM1 pot: TNF alpha stimulated VCAM1 expression potentiation | HUVEC TNFa-stimulated VCAM-1 immunofluorescence, high-content imaging; scaled per plate to unstimulated/TNFa-only wells | activation, % at 2 µM | 93,000 compounds, 0.19% hits | AID 808;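 active = activation above the screen mean plus 3 SD, with well images confirming the hit on visual review, cut at about 28% in these data, passing the limit was not always enough; inconclusive = activation above that limit but images do not confirm it; inactive = activation not above that limit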;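 also: signal is the number of cytoplasmic VCAM-1 stained grains per positive cell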
VCAM1 pot confirm: potentiators of TNFa-induced VCAM1 expression, confirmation, imaging, HUVEC, triplicate retest. HUVEC TNFa-stimulated VCAM-1 immunofluorescence imaging. 230 tested, under 10 active. AID 1034. activation, % at 2 µM. shares compounds with VCAM1 pot;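 active = activation above 30% in triplicate retests at 2 µM, then confirmed by visual review of the well images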;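 also: scaled per plate between unstimulated and TNFa-stimulated DMSO control wells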
Numbers without * were called inactive; ? = inconclusive. Many of the other results were omitted from the sample, so hits are more common in it than they were.

SMILES	VCAM1 pot	others
CCOc1ccc(Br)cc1S(=O)(=O)Nc1ccccc1N1CCOCC1	92*	VCAM1 pot confirm=-16
COc1ccccc1C(=O)NCc1ccccc1	22
COc1ccc(CCN2C(=O)CC(Sc3ncccc3C(=O)O)C2=O)cc1OC (stereo not given)	-27
CCn1c2c(c3cc(OCC(C)C)ccc31)CCCC2=O	47*	VCAM1 pot confirm=-11
COc1ccccc1N1CCN(C(=O)CSc2ccc3c(C)cc(C)nc3n2)CC1	-5
CC(C)Cn1cc(C(=O)NCCCOC(C)C)c2c3ccccc3n(C)c2c1=O	-9
O=C(CC(c1ccccc1)c1ccccc1)NCC1CCCO1 (stereo not given)	-41
CSc1nsc(SC)c1C(=O)NCCNS(=O)(=O)c1ccc(C)cc1	-14
COCCn1c(SCC(=O)Nc2ccc(Cl)cn2)nc2ccccc21	-7
CS(=O)(=O)N(CC(=O)NCc1ccncc1)Cc1ccc(Cl)cc1	-15
c1ccc(COc2ccc(OCCCCN3CCCCC3)cc2)cc1	38*	VCAM1 pot confirm=-13
COc1ccc(NS(=O)(=O)c2ccc(C)c(C(=O)O)c2)cc1	-7
Cc1ccc(S(=O)(=O)NC(=O)Nc2cc(C)ccc2F)cc1	2
CCOC(=O)c1c(C)cccc1OCC(N)=O	-8
Cn1c(=O)c2c(ncn2CC(=O)Nc2nc3ccc(F)cc3s2)n(C)c1=O	-2
Cc1cc(C)nc(N(C#N)CN2C(=O)c3ccccc3S2(=O)=O)n1	0
CCn1c(=O)cc(OCC(=O)NCc2ccco2)c2ccccc21	-72
COCCNC(=O)C(c1ccccc1C)N(C(=O)Cn1nnc2ccccc21)c1cccnc1 (stereo not given)	-2
Cc1ccc(-c2nc(C#N)c(NCCN3CCCCC3)o2)cc1	44*	VCAM1 pot confirm=-17
Cc1ccc(C(C)C)c(OC(=O)/C=C/c2ccccc2)c1	6
Cc1cc(N(C)C)nc(SC(C)C)n1	1
Cc1ccc(-n2nnc3c(SCC(=O)N4CCN(c5ccccc5)CC4)ncnc32)cc1	-92
Cc1c(C(=O)O)sc2nc3n(c(=O)c12)CCC(C)CC3 (stereo not given)	0
Fc1cccc(-c2nn[nH]n2)c1	31*	VCAM1 pot confirm=-21
CCOC(=O)C1CCN(Cc2c(F)cccc2Cl)CC1	7
SMILES	VCAM1 pot	others
Cc1[nH]n(-c2ccc([N+](=O)[O-])cc2)c(=O)c1N=Nc1nc2ccccc2s1	-52
CCN1CCN(S(=O)(=O)c2cc(OC)ccc2OC)CC1	64*	VCAM1 pot confirm=-4
CCc1ccc2nc(-c3cccc(C)c3)nc(SCC(=O)NCC3CCCO3)c2c1 (stereo not given)	-4
Oc1ccc(-n2cnnn2)cc1	-5
CCOc1nc(-c2ccccc2)ccc1-c1noc(COC)n1	?	VCAM1 pot confirm=-10
Cc1cccc(C)c1NS(=O)(=O)c1ccc(F)cc1	0
C/C(Sc1nnc(Cc2ccccc2)o1)=C(/O)c1ccccc1	6
CCc1c(C)sc(NC(=O)CC#N)c1C#N	-17
CC1C(=O)CC(c2ccccc2)NC1c1ccccc1 (stereo not given)	-6
CCc1nnc(NC(=O)c2ccc(OC)cc2OC)s1	64*	VCAM1 pot confirm=-1
CC(=O)/C(=N/Nc1cccc(C)c1)N1CCOCC1	1
CCN(CC)c1ccc(NC(=O)c2ccc(Br)o2)c(C)c1	8
CCCOC(=O)Nc1cc(OC)c(Cl)cc1OC	-5
Cc1ccccc1NC(=O)Cn1nc(C(F)(F)F)cc1C1CC1	54*	VCAM1 pot confirm=-9
CC(C)c1ccc(Oc2cccc(C(=O)/C(C#N)=C/N(C)C)c2)cc1	-3
CCN(C(=O)c1cccc(F)c1)c1ccccc1C	-9
CCCSC1=C(C#N)C(c2cccnc2)C(C(=O)OCC)=C(c2ccccc2)N1 (stereo not given)	18
COC(=O)c1cc(C#N)c(Oc2ccc(F)cc2)nc1C	-8
COc1cccc(Cn2cnc3c(NS(=O)(=O)c4cccc(Cl)c4Cl)c(C)c(C)cc32)c1	-1
O=C(NCc1ccco1)c1n[nH]c(=O)c2ccccc12	-5
CC(C)(C)C(=O)/C(=C\c1cccc([N+](=O)[O-])c1)n1cncn1	-90
CCC(C)[C@@H](NC(=O)OC(C)(C)C)c1nnc(S(=O)(=O)Cc2cccc(C)c2)o1 (stereo not given in full)	-42
CCCc1[nH]nc2c1C(c1ccc(OC)c(CSC3=NCCS3)c1)C(C#N)=C(N)O2 (stereo not given)	-5
COC(=O)C(C)Oc1ccc2c3c(c(=O)oc2c1)CCCCC3 (stereo not given)	-40
C1=C(CCNCC2CC2)CCCC1	0
COc1ccc(Cl)cc1Nc1nc(N)nc(C(F)(F)F)n1	8

Screening results deposited in PubChem BioAssay by Columbia University Molecular Screening Center.
